Results reported in PubChem BioAssay (NCATS).
Several values for one entry are separate records, joined by “and”; a condition that tells them apart may be missing. Identical values can stand only once. Results filed as inconclusive are left out. Activity calls are given as the source filed them. Unless noted, calls come from the whole dose curve; as a rule, active = well fitted curve in the direction sought with a large enough effect; inconclusive = small, poorly fitted or top-dose-only effect, or another doubt; inactive = no such curve, though single readings can be large; an effect the other way counts as inactive or inconclusive. Non-standard residues stand in square brackets, D forms with d. Residues, ends and D or L forms follow the SMILES beside them.

Tests used:
[1] = molecular target: Mitogen-activated protein kinase 10 (Mus musculus) (UniProt Q61831); assay: JNK3 AlphaScreen Assay (AID 530; active = well fitted curve in either direction with a large enough effect, not every such curve was filed as active;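 note: kinase came from lysate of stimulated human HepG2 cells; signal reports phosphorylation of biotinylated GST-cJun 1-79 at Ser73 with 10 µM ATP; % is set by controls: 0 for no effect and ±100 for the full control effect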)
Method in brief: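 Room-temperature AlphaScreen kinase assay; pre-activated HepG2 lysate as JNK3 source, biotin-GST-cJun(1-79) substrate, 10 uM ATP, compound 15 min preincubation.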

[2] = molecular target: Rap guanine nucleotide exchange factor 4 (Homo sapiens) (UniProt Q8WZA2); assay: Confirmatory qHTS for antagonist of cAMP-regulated guanine nucleotide exchange factor 4 (EPAC2) (AID 1645885); note: potency is the fitted concentration of half-maximal effect; nearly all actives have a fitted effect of over 25% in size
[3] = Primary qHTS for small molecule stabilizers of the endoplasmic reticulum resident proteome: Secreted ER Calcium Modulated Protein (SERCaMP) assay (AID 1508630); note: % is set by controls: 0 for no effect and ±100 for the full control effect
Method in brief: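 GLuc-SERCaMP-expressing SH-SY5Y cells, pretreated 16 h with compound, are challenged with thapsigargin to empty ER calcium stores; after 4 h, coelenterazine is added directly to the medium and luminescence is imaged.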

[4] = molecular target: Cytochrome P450 1A2 (Homo sapiens) (UniProt P05177); assay: p450-cyp1a2 (AID 410; calls by dose curve; note: potency is the fitted concentration of half-maximal effect;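 for activity change, negative = inhibition: -100% = full effect of reference inhibitor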)
Chain of Cytochrome P450 1A2 (Homo sapiens) (P05177 whole entry, looked up): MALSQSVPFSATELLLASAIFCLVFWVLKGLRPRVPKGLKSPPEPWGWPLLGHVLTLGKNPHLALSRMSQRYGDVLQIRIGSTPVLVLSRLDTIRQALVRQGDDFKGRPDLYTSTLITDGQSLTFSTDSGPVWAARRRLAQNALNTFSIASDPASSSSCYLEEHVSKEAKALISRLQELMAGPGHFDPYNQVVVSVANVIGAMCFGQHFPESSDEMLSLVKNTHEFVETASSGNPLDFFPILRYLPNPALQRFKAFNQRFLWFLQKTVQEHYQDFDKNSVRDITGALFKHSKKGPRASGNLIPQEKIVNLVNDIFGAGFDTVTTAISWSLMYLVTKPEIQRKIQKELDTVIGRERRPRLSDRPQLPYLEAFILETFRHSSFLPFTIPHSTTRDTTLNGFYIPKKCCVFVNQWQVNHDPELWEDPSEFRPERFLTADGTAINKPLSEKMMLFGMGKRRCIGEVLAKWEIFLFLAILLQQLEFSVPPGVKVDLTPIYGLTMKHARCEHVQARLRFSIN
Method in brief: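 Inhibition was calculated relative to 57 uM furafylline (full inhibition). The reaction used human CYP1A2 at 20nM with Luciferin-ME at its Km, 100uM, driven by an NADPH-regenerating system for 60 min at room temperature.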

[5] = molecular target: Glucocorticoid receptor (Homo sapiens) (UniProt P04150); assay: GR-GFP Redistribution (AID 450;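 active = compounds whose dose series gives a full or clear partial fitted curve of increased nuclear translocation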; note: potency is the fitted concentration of half-maximal effect); settings: U2OS GR-GFP nuclear translocation, laser cytometry, 2 h
Chain of Glucocorticoid receptor (Homo sapiens) (P04150 whole entry, looked up, the tested form may be a part): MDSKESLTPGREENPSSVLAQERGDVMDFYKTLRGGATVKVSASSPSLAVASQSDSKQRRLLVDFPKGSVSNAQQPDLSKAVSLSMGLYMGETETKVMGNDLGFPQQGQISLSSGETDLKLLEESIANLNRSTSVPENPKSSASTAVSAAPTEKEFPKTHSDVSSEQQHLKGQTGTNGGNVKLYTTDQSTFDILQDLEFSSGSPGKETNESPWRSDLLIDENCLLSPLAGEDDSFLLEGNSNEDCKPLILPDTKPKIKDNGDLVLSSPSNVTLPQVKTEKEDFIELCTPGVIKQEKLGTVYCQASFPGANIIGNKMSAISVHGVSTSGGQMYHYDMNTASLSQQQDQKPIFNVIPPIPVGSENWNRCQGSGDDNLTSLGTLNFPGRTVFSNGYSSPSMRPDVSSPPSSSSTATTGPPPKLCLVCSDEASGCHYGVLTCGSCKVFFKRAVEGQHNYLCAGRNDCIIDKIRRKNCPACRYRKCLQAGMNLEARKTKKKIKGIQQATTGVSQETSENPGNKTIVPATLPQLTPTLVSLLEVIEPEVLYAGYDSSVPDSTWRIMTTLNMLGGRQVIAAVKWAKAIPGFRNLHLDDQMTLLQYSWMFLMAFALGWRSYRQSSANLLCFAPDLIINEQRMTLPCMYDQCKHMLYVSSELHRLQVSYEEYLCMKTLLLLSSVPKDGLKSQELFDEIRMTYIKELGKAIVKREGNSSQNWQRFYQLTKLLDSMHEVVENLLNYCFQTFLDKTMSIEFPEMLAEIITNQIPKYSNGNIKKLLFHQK

[6] = molecular target: Glucocorticoid receptor (Homo sapiens) (UniProt P04150); assay: GR-EFC Redistribution (AID 451; calls by dose curve; note: potency is the fitted concentration of half-maximal effect); settings: CHO-K1 GR-EFC translocation, beta-gal luminescence, 2 h
Method in brief: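 Translocation of GR-ED fusion to nuclear EA restores b-gal, read by luminescence after 1 h room-temperature detection. Engineered CHO-K1 biosensor cells, 1,000/well, exposed 2 h at 37 C to titrations up to 46 uM final.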

[7] = qHTS Assay for Lipid Storage Modulators (AID 1519; calls by dose curve); settings: Drosophila S3 cells, BODIPY lipid droplet/cell ratio, laser cytometry, cells loaded with oleic acid; for activity change, negative = inhibition: at 57.5 µM (top of the series)
Method in brief: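 Cells seeded at 5,000 per well were treated with compounds over a concentration series and loaded with oleic acid (400 uM, as added). Lipid droplet fluorescence (488 nm excitation, 500-530 nm channel) was read by laser-scanning cytometry and normalized to 20 uM Triacsin C.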

[8] = molecular target: DNA dC->dU-editing enzyme APOBEC-3G (Homo sapiens) (UniProt Q9HC16); assay: qHTS for inhibitors of Vif-A3G interactions: Validation (AID 588379); note: 0% is about no effect
Chain of DNA dC->dU-editing enzyme APOBEC-3G (Homo sapiens) (Q9HC16 whole entry, looked up): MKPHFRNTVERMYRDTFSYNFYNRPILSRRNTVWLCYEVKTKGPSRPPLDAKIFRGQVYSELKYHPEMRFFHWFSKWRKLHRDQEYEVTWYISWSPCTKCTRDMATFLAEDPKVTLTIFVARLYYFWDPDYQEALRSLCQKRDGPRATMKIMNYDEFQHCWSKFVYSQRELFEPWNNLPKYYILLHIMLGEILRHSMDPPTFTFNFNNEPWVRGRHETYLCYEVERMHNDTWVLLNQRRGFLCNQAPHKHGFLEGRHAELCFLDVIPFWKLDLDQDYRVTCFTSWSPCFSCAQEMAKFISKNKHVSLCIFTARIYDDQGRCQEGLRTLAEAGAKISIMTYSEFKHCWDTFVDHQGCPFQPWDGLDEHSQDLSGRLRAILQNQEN
Method in brief: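 HeLa cells stably expressing Vif and A3G-eYFP, 700 cells/well, incubated overnight at 37 deg C, then exposed to compound overnight at 37 deg C. Inhibition of Vif-mediated degradation read as increased yellow fluorescence (Ex 488/Em 500-530) by laser-scanning cytometry.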

[9] = molecular target: Cytochrome P450 2C9 (Homo sapiens) (UniProt P11712); assay: qHTS Assay for Inhibitors and Substrates of Cytochrome P450 2C9 (AID 883); note: potency is the fitted concentration of half-maximal effect; nearly all actives have a fitted effect of over 60% in size
Method in brief: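 Turnover of Luciferin-H (100uM, KM) by 10nM human CYP2C9 was measured over 60 min at 37C with NADPH regeneration; inhibitors and some substrates reduce luminescence. Data normalized to sulphaphenazole 57uM.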

[10] = molecular target: Cytochrome P450 3A4 (Homo sapiens) (UniProt P08684); assay: qHTS Assay for Activators of Cytochrome P450 3A4 (AID 885); note: nearly all actives have a fitted effect of over 65% in size
Chain of Cytochrome P450 3A4 (Homo sapiens) (P08684 whole entry, looked up): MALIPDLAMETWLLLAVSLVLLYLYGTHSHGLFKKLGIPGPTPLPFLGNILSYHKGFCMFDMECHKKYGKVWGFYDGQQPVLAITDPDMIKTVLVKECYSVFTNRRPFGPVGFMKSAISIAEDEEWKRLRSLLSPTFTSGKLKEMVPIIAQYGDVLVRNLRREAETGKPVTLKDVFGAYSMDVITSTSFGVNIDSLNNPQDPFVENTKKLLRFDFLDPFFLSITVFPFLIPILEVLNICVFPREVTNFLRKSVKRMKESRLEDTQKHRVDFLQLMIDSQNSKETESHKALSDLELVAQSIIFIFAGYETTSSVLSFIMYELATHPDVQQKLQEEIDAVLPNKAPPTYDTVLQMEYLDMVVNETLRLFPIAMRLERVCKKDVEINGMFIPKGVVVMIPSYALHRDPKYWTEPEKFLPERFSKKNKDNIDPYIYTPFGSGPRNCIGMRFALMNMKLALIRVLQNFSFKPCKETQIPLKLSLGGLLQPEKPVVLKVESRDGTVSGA
Method in brief: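 20nM CYP3A4 + 25uM Luciferin-PPXE (=KM), 200mM KPO4; cpd 10 min RT; NADPH regen, 60 min RT; stop w/ detection buffer, 20 min; luminescence. Normalized to 57 uM ketoconazole.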

[11] = molecular target: Cytochrome P450 2C19 (Homo sapiens) (UniProt P33261); assay: qHTS Assay for Inhibitors and Substrates of Cytochrome P450 2C19 (AID 899); note: potency is the fitted concentration of half-maximal effect; nearly all actives have a fitted effect of over 60% in size
Chain of Cytochrome P450 2C19 (Homo sapiens) (P33261 whole entry, looked up): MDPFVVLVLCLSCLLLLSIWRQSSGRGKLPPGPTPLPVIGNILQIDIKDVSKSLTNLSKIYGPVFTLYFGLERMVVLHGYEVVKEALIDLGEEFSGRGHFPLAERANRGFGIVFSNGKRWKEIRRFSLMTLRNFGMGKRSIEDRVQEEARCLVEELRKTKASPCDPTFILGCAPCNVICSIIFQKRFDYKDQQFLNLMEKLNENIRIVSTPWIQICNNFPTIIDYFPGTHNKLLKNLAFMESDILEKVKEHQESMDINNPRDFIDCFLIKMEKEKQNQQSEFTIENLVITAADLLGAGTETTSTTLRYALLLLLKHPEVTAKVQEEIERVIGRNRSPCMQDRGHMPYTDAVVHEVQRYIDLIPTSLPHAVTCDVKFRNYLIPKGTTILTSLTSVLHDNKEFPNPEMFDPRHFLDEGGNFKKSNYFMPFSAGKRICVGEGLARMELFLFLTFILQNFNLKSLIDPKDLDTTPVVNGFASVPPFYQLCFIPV
Method in brief: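 Reactions contain 5nM enzyme, 10uM Luciferin-H EGE (KM) and 50mM KPO4; compound preincubates 10 min at 37C, NADPH regeneration starts turnover for 60 min. Luminescence after detection reagent gives activity.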

[12] = molecular target: Ubiquitin carboxyl-terminal hydrolase 1 (Homo sapiens) (UniProt O94782); assay: Inhibitors of USP1/UAF1: Pilot qHTS (AID 504865);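 note: rhodamine fluorescence freed from ubiquitin-rhodamine substrate followed over time; top concentration of the series differs between compounds; % is set by controls: 0 for no effect and ±100 for the full control effect; nearly all actives have a fitted effect of over 35% in size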
Chain of Ubiquitin carboxyl-terminal hydrolase 1 (Homo sapiens) (O94782 whole entry, looked up): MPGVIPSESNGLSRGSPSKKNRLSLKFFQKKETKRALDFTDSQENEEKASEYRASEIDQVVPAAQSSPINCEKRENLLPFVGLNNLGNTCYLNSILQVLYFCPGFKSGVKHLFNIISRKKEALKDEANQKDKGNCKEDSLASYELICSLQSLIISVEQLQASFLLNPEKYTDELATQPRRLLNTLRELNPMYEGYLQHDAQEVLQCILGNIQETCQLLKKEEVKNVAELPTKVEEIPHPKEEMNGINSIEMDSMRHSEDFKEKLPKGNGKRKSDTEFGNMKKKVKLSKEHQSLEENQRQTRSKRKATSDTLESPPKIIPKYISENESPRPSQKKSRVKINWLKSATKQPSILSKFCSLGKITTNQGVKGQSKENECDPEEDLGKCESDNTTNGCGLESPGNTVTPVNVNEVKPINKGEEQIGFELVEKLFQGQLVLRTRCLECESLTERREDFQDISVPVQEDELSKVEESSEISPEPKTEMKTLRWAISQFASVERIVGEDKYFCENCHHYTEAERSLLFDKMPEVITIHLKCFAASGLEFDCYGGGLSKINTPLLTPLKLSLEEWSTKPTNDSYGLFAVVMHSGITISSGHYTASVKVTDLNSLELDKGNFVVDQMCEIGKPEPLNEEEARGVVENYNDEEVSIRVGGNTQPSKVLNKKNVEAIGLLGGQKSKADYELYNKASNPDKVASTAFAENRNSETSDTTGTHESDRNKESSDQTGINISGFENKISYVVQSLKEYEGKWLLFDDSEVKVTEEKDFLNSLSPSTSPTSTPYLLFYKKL
Method in brief: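 Kinetic fluorescence assay: 1nM USP1/UAF1, 15 min compound preincubation, then 150nM Ub-Rho; 480/540 nm.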

[13] = molecular target: 3',5'-cyclic-AMP phosphodiesterase 4B (Homo sapiens) (UniProt Q07343); assay: qHTS Assay for Inhibitors of PDE-IV (AID 607; active = well fitted activation curve with a large enough effect in the main read-out, with a control signal flat, not every such curve was filed as active; note: % of control where 0% means no effect)
Chain of 3',5'-cyclic-AMP phosphodiesterase 4B (Homo sapiens) (Q07343 whole entry, looked up): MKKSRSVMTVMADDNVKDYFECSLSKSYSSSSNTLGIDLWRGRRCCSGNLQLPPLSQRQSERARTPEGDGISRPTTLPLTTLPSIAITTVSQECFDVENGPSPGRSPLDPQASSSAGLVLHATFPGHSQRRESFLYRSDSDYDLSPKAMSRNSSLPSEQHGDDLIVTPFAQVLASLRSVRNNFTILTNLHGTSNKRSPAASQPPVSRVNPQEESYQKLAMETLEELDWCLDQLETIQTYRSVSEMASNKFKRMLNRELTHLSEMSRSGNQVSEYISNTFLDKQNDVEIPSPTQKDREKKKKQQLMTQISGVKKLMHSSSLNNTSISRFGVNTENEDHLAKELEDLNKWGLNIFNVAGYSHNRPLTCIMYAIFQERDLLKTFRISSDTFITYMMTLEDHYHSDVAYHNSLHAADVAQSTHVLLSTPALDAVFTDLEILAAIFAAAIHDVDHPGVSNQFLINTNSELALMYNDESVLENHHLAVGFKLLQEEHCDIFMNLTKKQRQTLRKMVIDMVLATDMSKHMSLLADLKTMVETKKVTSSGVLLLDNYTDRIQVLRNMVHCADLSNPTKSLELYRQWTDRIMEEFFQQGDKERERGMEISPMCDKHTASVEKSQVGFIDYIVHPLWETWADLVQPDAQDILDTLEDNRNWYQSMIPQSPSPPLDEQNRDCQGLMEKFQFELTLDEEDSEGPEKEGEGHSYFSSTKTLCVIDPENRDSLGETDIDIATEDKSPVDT
Method in brief: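 ACTOne HEK293 cells carry a modified cAMP-gated CNG channel and express endogenous PDE4; plated 1000 cells/well, compounds up to 22.9 uM final. Membrane-potential dye fluorescence (ex 535/em 590) was read; parental cells received 10 uM forskolin + 100 uM RO 20-1724.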

[14] = AP1 Signaling Pathway (AID 357; active = well fitted curve in either direction with a large enough effect, not every such curve was filed as active;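 note: ME-180 reporter cells stimulated with EGF at its EC50 level; % is set by controls: 0 for no effect and ±100 for the full control effect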); settings: ME-180 AP-1-bla reporter, EGF-induced, beta-lactamase ratio, 5 h; at 38 µM (top of the series)
Method in brief: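 A ratiometric CCF4 readout (405 nm excitation; 460 and 530 nm emission) quantified AP-1-driven beta-lactamase in ME-180 cells after 5 h with compound and EC50 EGF; AC50 values were derived for activators and inhibitors.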

[15] = NFAT Signaling Pathway (AID 444; active = well fitted curve in either direction with a large enough effect, not every such curve was filed as active;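 note: carbachol stimulus at about its EC50 of 1 µM final; % is set by controls: 0 for no effect and ±100 for the full control effect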); settings: Jurkat NFAT-bla M1, carbachol, beta-lactamase ratio, 5 h; at 38 µM (top of the series)
Method in brief: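 Read-out: CCF4 FRET ratio (460 nm/530 nm) after 1 h RT dye loading, used for %activity and AC50 from titration series. Cells: Jurkat NFAT-β-lactamase/M1 line, treated with compound plus 1 uM carbachol for 5 h, 37 °C.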

[16] = Stat Signaling Pathway (AID 446; active = well fitted curve in either direction with a large enough effect, not every such curve was filed as active); settings: ME-180 SIE beta-lactamase reporter, IL-6 stimulated, 5 h; at 38 µM (top of the series)
Method in brief: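 ME-180 SIE-bla cells; overnight plating; cpd + IL-6 40 pM, 5 h, 37 C; LiveBLAzer 2.5 h RT; 460/530 nm emission ratio. Normalized to 300 pM IL-6 and 125 nM JAK inhibitor controls.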

[17] = molecular target: Guanine nucleotide-binding protein G(i) subunit alpha-1 (Homo sapiens) (UniProt P63096); assay: qHTS Assay for Inhibitors of RGS12 GoLoco Motif Activity (Green Fluorophore) (AID 879);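 note: 0% = labeled peptide with Gαi1 and full inhibition = labeled peptide alone without protein; negative values mean loss of peptide binding seen as reduced polarization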
Chain of Guanine nucleotide-binding protein G(i) subunit alpha-1 (Homo sapiens) (P63096 whole entry, looked up): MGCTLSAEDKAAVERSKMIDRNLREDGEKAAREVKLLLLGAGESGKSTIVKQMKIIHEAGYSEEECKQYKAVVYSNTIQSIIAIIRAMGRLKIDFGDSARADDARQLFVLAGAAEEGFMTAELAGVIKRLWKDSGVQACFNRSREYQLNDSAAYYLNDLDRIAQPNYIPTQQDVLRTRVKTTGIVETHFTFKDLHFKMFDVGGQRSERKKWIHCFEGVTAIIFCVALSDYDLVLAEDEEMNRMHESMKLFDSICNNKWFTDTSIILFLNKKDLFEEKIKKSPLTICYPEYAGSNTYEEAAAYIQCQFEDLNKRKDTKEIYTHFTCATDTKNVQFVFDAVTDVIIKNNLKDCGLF
Method in brief: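 Fluorescence polarization assay: 50 nM Gαi1 with 10 nM FITC-labeled RGS12 GoLoco peptide in 10 mM Tris pH 7.5, 150 mM NaCl, 0.1 mM GDP, 0.05% NP40, 10 min at room temperature with compound.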

[18] = qHTS Assay for Identification of Small Molecule Antagonists for NFkB Signaling Pathway (AID 895; active = well fitted inhibition curve with a large enough effect in the signal ratio, with a control signal flat, not every such curve was filed as active; the % refers to the signal ratio; note: % is set by controls: 0 for no effect and ±100 for the full control effect)
Method in brief: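 Beta-lactamase reporter read-out (460 and 530 nm emission ratio, 405 nm excitation, 2 hrs substrate loading RT) after 5 hr stimulation with 10 pM TNF alpha in compound-treated NFkB-bla ME-180 cells in low-serum medium.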

[19] = qHTS Assay for Identification of Small Molecule Agonists for Thrombopoietin (TPO) Signaling Pathway (AID 917); note: % is set by controls: 0 for no effect and ±100 for the full control effect
Method in brief: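 We measured Glycoprotein IIb promoter–luciferase output in IL-3-starved Ba/F3 murine cells expressing the human TPO receptor after 24 hrs at 37 C with compounds and 26 pM TPO.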

[20] = molecular target: Muscarinic acetylcholine receptor M1 (Rattus norvegicus) (UniProt P08482); assay: qHTS Assay for Antagonists of Acetylcholine Muscarinic M1 Receptor: Kinetic Measurement of Intracellular Calcium Response (AID 943);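 note: Fluo-4 calcium signal as peak divided by basal fluorescence over 4 min; nearly all actives have a fitted effect of over 75% in size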
Chain of Muscarinic acetylcholine receptor M1 (Rattus norvegicus) (P08482 whole entry, looked up): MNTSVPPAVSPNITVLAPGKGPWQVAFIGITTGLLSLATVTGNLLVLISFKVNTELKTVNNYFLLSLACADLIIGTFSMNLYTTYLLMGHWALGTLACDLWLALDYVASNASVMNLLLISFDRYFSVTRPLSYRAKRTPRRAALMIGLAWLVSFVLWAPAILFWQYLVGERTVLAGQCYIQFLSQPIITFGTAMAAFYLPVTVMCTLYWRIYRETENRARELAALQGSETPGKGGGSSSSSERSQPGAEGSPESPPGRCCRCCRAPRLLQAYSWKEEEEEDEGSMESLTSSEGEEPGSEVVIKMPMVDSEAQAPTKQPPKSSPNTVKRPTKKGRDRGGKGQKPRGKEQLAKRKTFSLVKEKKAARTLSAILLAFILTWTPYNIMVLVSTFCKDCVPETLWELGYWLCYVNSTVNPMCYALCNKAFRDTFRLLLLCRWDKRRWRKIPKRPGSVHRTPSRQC
Method in brief: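 Intracellular calcium flux, recorded with Fluo-4 in a kinetic plate reader, served as signal; the response to carbachol at EC80 (100 nM final) was taken as maximal over minimal fluorescence after a 10 min compound pre-incubation in rat M1-CHO cells.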

[21] = molecular target: Muscarinic acetylcholine receptor M1 (Rattus norvegicus) (UniProt P08482); assay: qHTS Assay for Antagonists of Acetylcholine Muscarinic M1 Receptor: Measurement of IP-One Response (AID 944); note: nearly all actives have a fitted effect of over 75% in size
Method in brief: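 Steps: plate transfected CHO-M1 cells overnight; add test compound, 10 min; add carbachol (200 nM, EC80) in stimulation buffer with LiCl; incubate 30 min; add labelled IP1 tracer and anti-IP1 antibody in lysis buffer; read HTRF after 10 min.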

[22] = molecular target: Pyruvate kinase (Leishmania mexicana) (UniProt Q27686); assay: qHTS Validation Assay for Inhibitors of Leishmania Mexicana Pyruvate Kinase (AID 945);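 note: 0% = DMSO only neutral control wells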
Method in brief: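 Substrate mix (0.5 mM PEP, 0.1 mM ADP, 7 mM MgCl2, 50 mM KCl, pH 7.2 imidazole) received compound by pin tool, then 0.2 nM LmPYK E451W. After 1 h at room temperature, PKLight was added and luminescence measured.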

[23] = molecular target: Pyruvate kinase PKM (Homo sapiens) (UniProt P14618); assay: qHTS Assay for Activators of Human Muscle Pyruvate Kinase (AID 954; active = well fitted curve in the direction sought with a large enough effect, not every such curve was filed as active;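 note: 0% = uninhibited enzyme and -100% = no enzyme or full thiadiazolimine inhibition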)
Method in brief: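 Luminescence from a luciferase ATP-detection/stop reagent reported PKM2 activity. Reactions contained 0.1 nM purified human enzyme, 0.5 mM PEP, 0.1 mM ADP and 7 mM MgCl2 at pH 7.2, run 1 h at RT.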

[24] = molecular target: Alpha-galactosidase A (Homo sapiens) (UniProt P06280); assay: Counterscreen for Glucocerebrosidase Inhibitors: qHTS Assay for Human alpha-Galactosidase at pH 4.5 (AID 992); note: 0% is about no effect
Method in brief: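 Enzyme at 2 nM final was combined with compound (0.7 nM to 77 uM) and 80 uM 4-methylumbelliferyl alpha-D-galactopyranoside in 50 mM citric acid, 0.005% Tween-20, pH 4.5. After 20 min at room temperature, fluorescence was read (Ex 365/Em 440 nm); AC50 came from Hill fits.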

[25] = molecular target: alpha-glucosidase (Oryza sativa, rice) (UniProt Q653V4); assay: Counterscreen for Glucocerebrosidase Inhibitors: qHTS Assay for Rice alpha-Glucosidase at pH 5.0 (AID 997);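 note: 0% = full activity with enzyme and -100% = basal without enzyme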
Method in brief: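 Rice alpha-glucosidase (4 nM final) with 400 uM 4-methylumbelliferyl-alpha-D-glucopyranoside in citrate buffer pH 5.0, 20 min at room temperature, stopped at pH 10; fluorescence 365/440 nm, compounds 0.7 nM–77 uM, AC50 from Hill fits.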

[26] = measured here: cell count channel max response
[27] = measured here: lipid channel max response

C/C=C\C[C@@H](C)[C@@H](O)[C@H]1C(=O)N[C@@H](CC)C(=O)N(C)CC(=O)N(C)[C@@H](CC(C)C)C(=O)N[C@@H](C(C)C)C(=O)N(C)[C@@H](CC(C)C)C(=O)N[C@@H](C)C(=O)N[C@H](C)C(=O)N(C)[C@@H](CC(C)C)C(=O)N(C)[C@@H](CC(C)C)C(=O)N(C)[C@@H](C(C)C)C(=O)N1C
active: Potency [2] 24.8 µM
inactive: Potency [1]

CCCCc1nc2ccn(CC(=O)N(C)C)c(=O)c2n1Cc1ccc(-c2ccccc2-c2nn[nH]n2)cc1
inactive: Potency [3]

O=C(O)COc1ccc(OCCNC[C@@H](O)COc2ccccc2)cc1
8.13%: max response [7, 26]
active: Potency [4] 39.8 µM
11.4%: max response [7, 27]
inactive: Potency [5] > 46 µM | Potency [6] > 46 µM | Potency [1] | activity change, negative = inhibition [7] 3.49% | Potency [8] | Potency [3]

Clc1cccc(Nc2nnc(-c3ccccc3)c3ccccc23)c1
inactive: Potency [5] > 46 µM | Potency [6] > 46 µM | Potency [1] | Potency [10] | Potency [8] | Potency [3]
active: Potency [4] 1.26 µM | Potency [9] 3.98 µM | Potency [11] 0.794 µM

Fc1ccc([C@H]2CCNC[C@H]2COc2ccc3c(c2)OCO3)cc1
inactive: Potency [5] > 46 µM | Potency [6] > 46 µM | Potency [1] | Potency [10] | Potency [12] | Potency [8] | Potency [3]
active: Potency [4] 3.16 µM

CSCC[C@H](C=O)NC(=O)[C@H](CC(C)C)NC(=O)[C@H](CC(C)C)NC(C)=O (Ac-Leu-Leu-[dM]-aldehyde)
inactive: Potency [4] | Potency [5] > 46 µM | Potency [6] > 46 µM | Potency [1] | Potency [13] | Potency [12] | Potency [8] | Potency [3]

CCCCCCCCCCCCCCCC(=O)NC(C)C
inactive: Potency [4] | Potency [6] > 46 µM | Potency [1] | Potency [13] | activity change, negative = inhibition [7] 0.0182% | Potency [8] | Potency [3]
-14.5%: max response [7, 26]
-16.6%: max response [7, 27]

C[C@@](N)(C(=O)O)c1ccc(C(=O)O)cc1
inactive: activity change, negative = inhibition [14] 2.6% | Potency [4] | activity change, negative = inhibition [15] 6.09% | activity, negative = inhibition [16] 4.5% | Potency [5] > 46 µM | Potency [6] > 46 µM | Potency [1] | Potency [13] | outcome [17] | Potency [18] | Potency [19] | Potency [20] | Potency [21] | Potency [22] | outcome [23] | outcome [24] | outcome [25] | activity change, negative = inhibition [7] -1.38% and 3.86% | Potency [12] | Potency [8] | Potency [3]
-13.1% and 2.03%: max response [7, 27]
-12.7% and -2.32%: max response [7, 26]
